Assay outcomes: PubChem, National Center for Advancing Translational Sciences (NCATS)
GPT2 inhibitor: GPT2 alanine aminotransferase inhibition. Recombinant GPT2, coupled pyruvate oxidase/HRP Amplex Red fluorescence. Potency, µM (doses to about 57.7 µM), without a hit: at the top dose activity change, negative = inhibition, usual class: inhibitors. 0.25% of 100,000 active. Q8TD30; further: nearly all actives have a fitted effect of over 60% in size
Target sequence (Q8TD30 whole entry, looked up): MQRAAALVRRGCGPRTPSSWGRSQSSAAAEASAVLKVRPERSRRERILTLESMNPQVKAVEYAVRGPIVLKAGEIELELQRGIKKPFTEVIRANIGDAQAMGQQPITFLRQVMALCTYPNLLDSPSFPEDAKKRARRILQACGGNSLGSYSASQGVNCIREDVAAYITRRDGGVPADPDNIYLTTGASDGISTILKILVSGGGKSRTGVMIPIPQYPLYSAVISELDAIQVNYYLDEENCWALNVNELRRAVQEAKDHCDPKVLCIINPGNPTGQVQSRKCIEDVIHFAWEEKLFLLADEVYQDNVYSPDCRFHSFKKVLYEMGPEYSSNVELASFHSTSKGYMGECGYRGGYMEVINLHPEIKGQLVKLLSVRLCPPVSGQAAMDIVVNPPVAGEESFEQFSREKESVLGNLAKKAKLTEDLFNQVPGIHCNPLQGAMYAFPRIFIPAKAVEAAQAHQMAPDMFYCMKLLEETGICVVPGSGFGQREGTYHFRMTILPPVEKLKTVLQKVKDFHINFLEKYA
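Inhibition is scored from Amplex Red fluorescence generated when pyruvate oxidase and HRP act on pyruvate released by GPT2. Reactions contain 10ng/uL enzyme, 250uM a-KG and 2mM L-alanine and run 30 min at room temperature.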
HEK293 tox: cytotoxic compounds in HEK 293 cells; HEK 293 viability, ATP luminescence (CellTiter-Glo), 48-72 h; Potency, µM (top dose mostly 115 µM), for the others: top-dose activity change, negative = cytotoxicity, most hits filed as inhibitors; 6.6% of 94,000 active; AID 1345083; further: nearly all actives have a fitted effect of over 60% in size
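Cells seeded first (HEK 293, 250 cells/well), then compound added by pintool. Incubation ran 48 or 72 hr at 37 degree Celsius. CellTiter-Glo was added and luminescence imaged after 10 min at room temperature.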
hNpr1 antagonist: human Npr1 receptor antagonism. P16066. AID 1347048. 1.6% of 76,000 active. HEK293 hNpr1 GloSensor cGMP, ANP-stimulated luminescence. Potency, µM (top dose mostly 46.3 µM), without a hit: top-dose activity change, negative = inhibition, actives largely listed as inhibitors; calls by dose curve; further: nearly all actives have a fitted effect of over 60% in size
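HEK293 cells stably expressing human Npr1 and cGMP GloSensor pGS-40F, loaded 2 h with 2% GloSensor reagent, given compound 30 min at room temperature. Luminescence read before and 20 min after 0.1 nM hNppA.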
FLuc inh: Photinus pyralis luciferase inhibition; purified P. pyralis luciferase, luminescence, biochemical; Potency, µM (titrated, usually from 115 µM), usual class: inhibitors; 2.5% of 76,000 active; AID 1347043; further: nearly all actives have a fitted effect of over 65% in size
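FLuc 10nM, D-luciferin 10uM, ATP 10uM, Mg acetate 10mM, Tris acetate pH 7.5, Tween/BSA; cpd qHTS; enzyme added last; CCD luminescence.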
NIH3T3 tox: NIH 3T3 cell cytotoxicity. NIH 3T3 viability, CellTiter-Glo ATP luminescence, 48-72 h. Potency, µM (top dose mostly 96.7 µM), for the others: at the highest dose activity change, negative = cytotoxicity, usual class: inhibitors. 4.3% of 94,000 active. AID 1345082; further: nearly all actives have a fitted effect of over 55% in size
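Luminescent ATP readout (CellTiter-Glo, 10 min RT) after 48 or 72 hr compound exposure of NIH 3T3 cells seeded at 400 cells/well in 1536-well format; quantitative HTS.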
Active calls of the source: *; [ ] = another dose, or the depositor's remark. The list is not random: actives were taken first. Their share in the collection is about 10%. Unless noted, the call rests on the fitted dose curve; in most records, active means well fitted curve in the direction sought with a large enough effect; inconclusive means small, poorly fitted or top-dose-only effect, or another doubt; inactive means no such curve, though single readings can be large; an effect the other way counts as inactive or inconclusive. On the % scale 0 is the no-effect control and ±100 the full control effect; potency means the concentration at half of the fitted maximal effect.

Results for Cn1ncc2c(C(=O)NCCc3ccccc3)cc(C(C)(C)C)nc21 ?
GPT2 inhibitor: 1%; HEK293 tox: inconclusive; NIH3T3 tox: inconclusive

Results for COc1cccc2c1OCCCN(c1cc(C3CC(O)C3)nc(N)n1)C2 (centres undefined) ?
GPT2 inhibitor: 0%[11.5 µM]; HEK293 tox: inconclusive; hNpr1 antagonist: -30%; FLuc inh: inactive; NIH3T3 tox: 13µM*

How did O=C1COc2ccc(-c3cc4ccccc4o3)nc2CN1CCOc1ccccc1 do in these assays?
GPT2 inhibitor: -16%[88.5 µM]; HEK293 tox: inconclusive; hNpr1 antagonist: inconclusive; FLuc inh: inactive; NIH3T3 tox: inconclusive

How did CN1c2cc(C(=O)N3CCN(c4ccccc4)CC3)ccc2C(=O)N2CCCCC21 (centres undefined) do in these assays?
GPT2 inhibitor: inactive; HEK293 tox: inconclusive; hNpr1 antagonist: 0%; FLuc inh: inactive; NIH3T3 tox: -9%

Results for COc1ccc(CC(=O)N2CCCN(c3cc(-c4ccccc4)[nH]n3)CC2)cc1 ?
GPT2 inhibitor: inconclusive; HEK293 tox: inconclusive; hNpr1 antagonist: 0%; FLuc inh: inactive; NIH3T3 tox: -25%

How did CNc1nc(Nc2ccc(C(=O)N3CCOCC3)cc2OC)ncc1Cl do in these assays?
GPT2 inhibitor: 2%

How did COc1ccc(OCc2nc3c(n2Cc2ccccc2)C(=O)N(Cc2ccccc2F)CCN3)cc1OC do in these assays?
GPT2 inhibitor: -16%; HEK293 tox: inconclusive; hNpr1 antagonist: -17%; FLuc inh: inactive; NIH3T3 tox: inconclusive

What do the screens show for `C[C@H]1CCCN1C(=O)c1nnc(CNCc2ccc3c(c2)OCO3)n1-c1cccnc1`?
GPT2 inhibitor: inactive; HEK293 tox: 2%[172 µM]; hNpr1 antagonist: 1%[70.6 µM]; FLuc inh: inactive; NIH3T3 tox: inconclusive

What do the screens show for `Cc1nnc(-c2cc(-c3ccc(N4CCOCC4)cc3)ccn2)n1Cc1ccccc1`?
GPT2 inhibitor: -6%[88.5 µM]; HEK293 tox: inconclusive; hNpr1 antagonist: -12%[70.6 µM]; FLuc inh: inactive; NIH3T3 tox: inconclusive

What do the screens show for `CC(C)[C@@H]1CN(C(=O)c2cc(N3CCCCC3)ccc2Cl)C[C@H]1N(C)C`?
GPT2 inhibitor: -21%; HEK293 tox: 40µM*; hNpr1 antagonist: 0%; FLuc inh: inactive; NIH3T3 tox: inconclusive

What do the screens show for `O=C(c1ccc(-c2cccs2)cc1)N1CCC(N[S+](=O)([O-])c2ccccc2)CC1`?
GPT2 inhibitor: inactive; HEK293 tox: 45µM*; NIH3T3 tox: inconclusive

What do the screens show for `COc1ccccc1C(=O)Nc1cc(C2CC2)nn1-c1ccccc1`?
GPT2 inhibitor: inactive; HEK293 tox: inconclusive; NIH3T3 tox: 22µM*

Results for C/C=C/C=C/C(O)=C1/C(=O)[C@]2(C)C3/C(=C(O)/C=C/C=C/C)C(=O)C4(C)C1[C@]1(C)O[C@@]4(O)[C@@]3(C)O[C@@]12O ?
GPT2 inhibitor: inactive

What do the screens show for `Cc1cc(C)cc(-c2ccc(CN)cc2)c1`?
GPT2 inhibitor: inactive; HEK293 tox: 28µM*; NIH3T3 tox: inconclusive

Results for COc1ccccc1-c1cnc2n[nH]c(-c3ccccc3)c2n1 ?
GPT2 inhibitor: -19%[88.5 µM]; HEK293 tox: inconclusive; hNpr1 antagonist: -17%[70.6 µM]; FLuc inh: inactive; NIH3T3 tox: 79µM*

Results for COc1ccc(NC(=O)c2c(C)oc3ccn(Cc4cccc(F)c4)c(=O)c23)cc1F ?
GPT2 inhibitor: -17%; HEK293 tox: inconclusive; hNpr1 antagonist: -4%; FLuc inh: inactive; NIH3T3 tox: inconclusive

How did CC(=O)NCc1nnc2n1C(C(=O)NCc1ccc(Cl)cc1)CC2 (centres undefined) do in these assays?
GPT2 inhibitor: inactive; HEK293 tox: -10%[172 µM]; NIH3T3 tox: -13%[138 µM]

What do the screens show for `Nc1ccc2c(N3CCCCC3)ncnc2c1`?
GPT2 inhibitor: -16%; HEK293 tox: -18%; hNpr1 antagonist: -5%; FLuc inh: inactive; NIH3T3 tox: -21%

What do the screens show for `Cc1cc(=O)n(CC(=O)NC(C)C)c(N2CCc3ccccc3C2)n1`?
GPT2 inhibitor: inactive; HEK293 tox: inconclusive; hNpr1 antagonist: 4%; FLuc inh: inactive; NIH3T3 tox: -3%

What do the screens show for `c1ccc(-c2noc(Nc3ccc4c(c3)OCCO4)n2)cc1`?
GPT2 inhibitor: inactive; HEK293 tox: 40µM*; hNpr1 antagonist: -29%; FLuc inh: 22µM*; NIH3T3 tox: inconclusive

How did CCOc1ccc(NC(=O)CCC2CCCN(S(=O)(=O)c3cccc(F)c3)C2)cc1 (centres undefined) do in these assays?
GPT2 inhibitor: inactive; HEK293 tox: 35µM*; NIH3T3 tox: -22%

Results for COc1cccc(CN2C[C@@H]3C[C@H]2C(=O)Nc2ccccc2O3)c1 ?
GPT2 inhibitor: 1%[88.5 µM]; HEK293 tox: inconclusive; hNpr1 antagonist: -3%[70.6 µM]; FLuc inh: inactive; NIH3T3 tox: -10%[174 µM]

Results for O=C(c1ccccc1)N1CCC2(CC1)CCN(CCc1ccccc1)c1ccccc1O2 ?
GPT2 inhibitor: inactive; HEK293 tox: 40µM*; hNpr1 antagonist: -6%; FLuc inh: inactive; NIH3T3 tox: inconclusive

How did CN(C)CCNC(=O)C[C@@H]1CCNC[C@@H]1Cc1cc(CN(C)Cc2ccccc2)on1 do in these assays?
GPT2 inhibitor: 3%[88.5 µM]; HEK293 tox: -3%[172 µM]; hNpr1 antagonist: 0%[70.6 µM]; FLuc inh: inactive; NIH3T3 tox: -3%[174 µM]

How did Clc1cccc(CN2CC[C@H](c3nc4ccccc4s3)C2)c1 do in these assays?
GPT2 inhibitor: -5%[88.5 µM]; HEK293 tox: 100µM*; hNpr1 antagonist: 3%[70.6 µM]; FLuc inh: 50µM*; NIH3T3 tox: inconclusive

How did O=C(C1CC1)N1CCC2(CC1)CC(Cc1nc(-c3ccncc3)no1)CCO2 (centres undefined) do in these assays?
GPT2 inhibitor: 1%; HEK293 tox: 45µM*; hNpr1 antagonist: inconclusive; FLuc inh: inactive; NIH3T3 tox: inconclusive

How did CN(C)C(=O)c1ccc(-c2ncc3c(n2)OCCN(Cc2ccc(F)cc2F)C3=O)cc1 do in these assays?
GPT2 inhibitor: inconclusive; HEK293 tox: inconclusive; hNpr1 antagonist: -8%[70.6 µM]; FLuc inh: 45µM*; NIH3T3 tox: -29%[138 µM]

What do the screens show for `CC(C)(C)OC(=O)N1CC(NCc2cccc(F)c2F)C1`?
GPT2 inhibitor: -15%[88.5 µM]; HEK293 tox: 3%[172 µM]; NIH3T3 tox: -5%[138 µM]

Results for COc1ccc(C(=O)N2CCOCC3(CN(Cc4ccccc4)C3)C2)cc1 ?
GPT2 inhibitor: -14%[88.5 µM]; HEK293 tox: 10µM*; hNpr1 antagonist: 2%[70.6 µM]; FLuc inh: inactive; NIH3T3 tox: inconclusive
